Assay results from publication PMC7862700, “An all-to-all approach to the identification of sequence-specific readers for epigenetic DNA modifications on cytosine”.

Assays:
Assay in all cases: DAPPL (digital affinity profiling via proximity ligation, sequencing); 10 mM Tris-HCl pH 7.5, 50 mM NaCl, 1 mM DTT, 4% glycerol, room temperature, 30 min; GST-TFs on glutathione beads, 16-mer random dsDNA library, 0.1% formaldehyde crosslink after washing; high values mean tight binding
Conditions in all cases: protein: recombinant; tags: N-terminal GST; dsDNA, one strand shown
[1] = target: T1, GABPA (Homo sapiens, UniProt Q06546 1-454)
T1 sequence: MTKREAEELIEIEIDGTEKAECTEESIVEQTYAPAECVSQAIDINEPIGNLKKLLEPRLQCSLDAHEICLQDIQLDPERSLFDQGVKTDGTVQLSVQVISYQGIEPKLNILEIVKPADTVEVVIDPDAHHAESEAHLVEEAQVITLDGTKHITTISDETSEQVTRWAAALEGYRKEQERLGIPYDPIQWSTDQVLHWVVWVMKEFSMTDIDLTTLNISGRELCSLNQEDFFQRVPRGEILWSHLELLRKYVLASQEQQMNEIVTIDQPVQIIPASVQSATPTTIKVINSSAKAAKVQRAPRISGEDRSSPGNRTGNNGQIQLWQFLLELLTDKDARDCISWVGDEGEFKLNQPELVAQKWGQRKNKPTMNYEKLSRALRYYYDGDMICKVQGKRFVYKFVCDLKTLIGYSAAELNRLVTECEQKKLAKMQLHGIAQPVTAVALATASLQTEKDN
Procedure, shortened: (§1)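 A tag-only sample was pooled with DNA-barcoded human transcription factors that had been expressed in yeast as GST fusions and captured on glutathione beads. The pools were incubated for 30 min at room temperature with 200 nmole of a random double-stranded 16-mer DNA library in Tris/NaCl/DTT/glycerol buffer, then washed, crosslinked with 0.1% formaldehyde, proximity-ligated (BsaI/T4 ligase, 1 h, 37 °C), PCR-amplified and sequenced on an Illumina NextSeq500. Binding signal is each hexamer's read frequency for a factor divided by its frequency for the tag-only sample.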

[2] = target: SPI1 (Homo sapiens, UniProt P17947 1-270)
Procedure, shortened: as §1

[3] = target: T2, SPIC (Homo sapiens, UniProt Q8N5J4 1-248)
T2 sequence: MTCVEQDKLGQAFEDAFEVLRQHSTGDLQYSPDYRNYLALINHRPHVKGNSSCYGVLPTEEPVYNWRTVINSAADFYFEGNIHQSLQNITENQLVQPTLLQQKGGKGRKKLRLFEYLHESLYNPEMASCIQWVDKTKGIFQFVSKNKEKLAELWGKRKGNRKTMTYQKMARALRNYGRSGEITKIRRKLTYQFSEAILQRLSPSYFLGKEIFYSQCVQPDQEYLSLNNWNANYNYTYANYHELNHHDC
Procedure, shortened: as §1

[4] = target: T3, ELF3 (Homo sapiens, UniProt P78545 1-371)
T3 sequence: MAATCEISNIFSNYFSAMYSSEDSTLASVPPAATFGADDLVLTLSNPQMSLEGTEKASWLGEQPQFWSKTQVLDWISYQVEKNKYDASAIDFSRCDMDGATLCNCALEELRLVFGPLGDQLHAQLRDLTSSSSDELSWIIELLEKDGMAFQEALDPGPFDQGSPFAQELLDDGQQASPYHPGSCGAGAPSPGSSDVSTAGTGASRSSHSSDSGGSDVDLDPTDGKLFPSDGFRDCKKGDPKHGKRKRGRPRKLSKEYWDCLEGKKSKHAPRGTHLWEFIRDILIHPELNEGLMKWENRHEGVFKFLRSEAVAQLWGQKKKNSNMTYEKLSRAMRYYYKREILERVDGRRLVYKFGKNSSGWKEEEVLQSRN
Procedure, shortened: as §1

[5] = target: ETV1 (Homo sapiens, UniProt P50549 1-477)
Procedure, shortened: as §1

[6] = target: T4, ELF5 (Homo sapiens, UniProt Q9UKW6-2 1-255)
T4 sequence: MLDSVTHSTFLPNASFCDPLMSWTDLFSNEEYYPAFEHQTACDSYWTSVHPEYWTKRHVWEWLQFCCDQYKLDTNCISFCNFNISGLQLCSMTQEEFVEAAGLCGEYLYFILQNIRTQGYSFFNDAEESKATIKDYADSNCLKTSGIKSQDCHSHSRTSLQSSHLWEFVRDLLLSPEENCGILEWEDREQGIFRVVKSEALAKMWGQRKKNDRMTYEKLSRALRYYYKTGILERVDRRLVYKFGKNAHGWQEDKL
Procedure, shortened: as §1

[7] = target: T5, ETV3 (Homo sapiens, UniProt P41162-2 1-143)
T5 sequence: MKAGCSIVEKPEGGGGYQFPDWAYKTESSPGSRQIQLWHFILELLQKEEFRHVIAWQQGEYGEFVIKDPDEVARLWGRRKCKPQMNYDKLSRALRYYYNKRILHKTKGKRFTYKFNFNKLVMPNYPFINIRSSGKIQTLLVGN
Procedure, shortened: as §1

[8] = target: T6, ETV7 (Homo sapiens, UniProt Q9Y603 1-341)
T6 sequence: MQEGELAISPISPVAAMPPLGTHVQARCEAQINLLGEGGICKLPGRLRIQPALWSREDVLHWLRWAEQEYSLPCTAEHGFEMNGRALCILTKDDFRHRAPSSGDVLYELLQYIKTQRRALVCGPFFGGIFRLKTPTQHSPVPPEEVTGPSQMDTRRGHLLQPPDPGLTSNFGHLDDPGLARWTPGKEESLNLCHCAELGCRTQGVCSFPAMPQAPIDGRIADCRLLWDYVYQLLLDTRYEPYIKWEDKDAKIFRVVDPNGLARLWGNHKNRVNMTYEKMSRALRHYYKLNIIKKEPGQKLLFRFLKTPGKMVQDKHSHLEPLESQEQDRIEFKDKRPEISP
Procedure, shortened: as §1

[9] = target: ELF1 (Homo sapiens, UniProt P32519 1-619)
Procedure, shortened: as §1

[10] = target: T7, ELK3 (Homo sapiens, UniProt P41970 1-407)
T7 sequence: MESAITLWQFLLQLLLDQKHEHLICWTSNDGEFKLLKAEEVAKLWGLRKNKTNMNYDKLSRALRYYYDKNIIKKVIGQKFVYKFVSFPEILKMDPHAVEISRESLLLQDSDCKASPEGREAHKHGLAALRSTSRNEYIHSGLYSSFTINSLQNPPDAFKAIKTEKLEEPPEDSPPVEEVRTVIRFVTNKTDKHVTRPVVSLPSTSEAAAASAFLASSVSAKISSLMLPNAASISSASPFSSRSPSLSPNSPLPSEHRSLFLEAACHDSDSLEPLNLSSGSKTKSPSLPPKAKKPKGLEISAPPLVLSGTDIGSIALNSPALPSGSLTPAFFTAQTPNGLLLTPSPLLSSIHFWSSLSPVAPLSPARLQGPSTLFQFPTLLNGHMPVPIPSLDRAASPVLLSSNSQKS
Procedure, shortened: as §1

[11] = target: T8, ELK4 (Homo sapiens, UniProt P28324-2 1-405)
T8 sequence: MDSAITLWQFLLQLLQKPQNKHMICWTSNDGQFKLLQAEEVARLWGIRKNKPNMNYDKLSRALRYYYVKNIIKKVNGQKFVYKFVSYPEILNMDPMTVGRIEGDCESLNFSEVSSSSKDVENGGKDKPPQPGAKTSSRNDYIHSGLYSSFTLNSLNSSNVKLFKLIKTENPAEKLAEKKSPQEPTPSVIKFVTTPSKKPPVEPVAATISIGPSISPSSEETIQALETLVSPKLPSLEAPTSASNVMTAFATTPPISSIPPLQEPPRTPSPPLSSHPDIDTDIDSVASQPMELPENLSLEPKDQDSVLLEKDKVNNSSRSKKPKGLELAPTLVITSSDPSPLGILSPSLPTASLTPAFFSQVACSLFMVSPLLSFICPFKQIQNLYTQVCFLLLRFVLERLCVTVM
Procedure, shortened: as §1

[12] = target: T9, ETS2 (Homo sapiens, UniProt P15036 1-469)
T9 sequence: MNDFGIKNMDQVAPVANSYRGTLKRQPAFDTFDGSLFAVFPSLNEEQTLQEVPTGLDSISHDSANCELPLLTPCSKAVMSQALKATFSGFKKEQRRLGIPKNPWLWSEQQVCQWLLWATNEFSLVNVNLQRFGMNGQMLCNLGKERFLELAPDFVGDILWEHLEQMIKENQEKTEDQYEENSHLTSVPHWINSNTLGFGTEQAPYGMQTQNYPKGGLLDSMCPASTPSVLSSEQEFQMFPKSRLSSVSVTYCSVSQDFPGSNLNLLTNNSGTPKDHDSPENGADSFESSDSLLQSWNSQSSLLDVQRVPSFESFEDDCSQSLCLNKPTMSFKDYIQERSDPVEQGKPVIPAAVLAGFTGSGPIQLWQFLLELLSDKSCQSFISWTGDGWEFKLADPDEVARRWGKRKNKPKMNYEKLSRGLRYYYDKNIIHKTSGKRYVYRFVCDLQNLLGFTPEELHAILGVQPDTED
Procedure, shortened: as §1

Sequence of ETV1 (P50549 whole entry): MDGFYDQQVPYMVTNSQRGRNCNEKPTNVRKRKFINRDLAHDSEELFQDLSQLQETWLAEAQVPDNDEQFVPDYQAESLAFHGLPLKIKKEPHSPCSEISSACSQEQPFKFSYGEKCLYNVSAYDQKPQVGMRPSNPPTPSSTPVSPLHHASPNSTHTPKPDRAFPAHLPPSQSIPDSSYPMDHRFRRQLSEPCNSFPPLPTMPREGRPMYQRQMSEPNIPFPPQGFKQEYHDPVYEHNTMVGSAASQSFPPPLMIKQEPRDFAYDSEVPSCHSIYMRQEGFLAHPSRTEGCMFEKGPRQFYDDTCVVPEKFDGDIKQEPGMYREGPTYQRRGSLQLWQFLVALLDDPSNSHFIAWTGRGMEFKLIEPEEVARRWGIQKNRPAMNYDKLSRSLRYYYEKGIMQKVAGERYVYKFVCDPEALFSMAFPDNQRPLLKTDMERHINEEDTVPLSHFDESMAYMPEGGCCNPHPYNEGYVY
Sequence of ELF1 (P32519 whole entry): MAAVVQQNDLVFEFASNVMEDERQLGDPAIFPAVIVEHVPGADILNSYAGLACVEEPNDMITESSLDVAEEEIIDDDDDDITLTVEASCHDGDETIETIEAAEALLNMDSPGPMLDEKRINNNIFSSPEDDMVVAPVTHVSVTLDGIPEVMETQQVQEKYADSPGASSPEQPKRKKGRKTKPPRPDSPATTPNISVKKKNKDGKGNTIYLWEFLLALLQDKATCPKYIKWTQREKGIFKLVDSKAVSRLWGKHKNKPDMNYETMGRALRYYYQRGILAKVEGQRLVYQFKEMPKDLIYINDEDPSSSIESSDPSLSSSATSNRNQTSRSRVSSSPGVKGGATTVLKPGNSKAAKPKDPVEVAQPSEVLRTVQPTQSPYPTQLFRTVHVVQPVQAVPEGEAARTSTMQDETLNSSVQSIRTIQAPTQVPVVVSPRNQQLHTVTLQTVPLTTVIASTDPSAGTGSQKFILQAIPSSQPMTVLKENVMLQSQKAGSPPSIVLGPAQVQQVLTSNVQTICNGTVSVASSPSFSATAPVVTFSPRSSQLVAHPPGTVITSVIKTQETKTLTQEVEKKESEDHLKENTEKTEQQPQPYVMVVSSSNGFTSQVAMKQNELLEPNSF

Q: How did the binding signal [1] turn out when ATGAGG was run?
A: 1.03 fold enrichment (6-mer frequency, TF over GST control)

Q: And the binding signal [2]?
A: 1.4 fold enrichment (6-mer frequency, TF over GST control)

Q: And the binding signal [3]?
A: 1.06 fold enrichment (6-mer frequency, TF over GST control)

Q: What about the binding signal [4] of the same sequence?
A: 1.17 fold enrichment (6-mer frequency, TF over GST control)

Q: What about the binding signal [5] of the same sequence?
A: 1.01 fold enrichment (6-mer frequency, TF over GST control)

Q: What about the binding signal [6] of the same sequence?
A: 1.11 fold enrichment (6-mer frequency, TF over GST control)

Q: What about the binding signal [7] of the same sequence?
A: 1.01 fold enrichment (6-mer frequency, TF over GST control)

Q: How did the binding signal [3] turn out when AAGGCC was run?
A: 1.06 fold enrichment (6-mer frequency, TF over GST control)

Q: What about the binding signal [8] of the same sequence?
A: 1.01 fold enrichment (6-mer frequency, TF over GST control)

Q: CACTGA was tested. Which binding signal [1] did it give?
A: 1.09 fold enrichment (6-mer frequency, TF over GST control)

Q: And the binding signal [9]?
A: 1.02 fold enrichment (6-mer frequency, TF over GST control)

Q: And the binding signal [10]?
A: 1.07 fold enrichment (6-mer frequency, TF over GST control)

Q: And the binding signal [3]?
A: 1.06 fold enrichment (6-mer frequency, TF over GST control)

Q: And the binding signal [11]?
A: 1.01 fold enrichment (6-mer frequency, TF over GST control)

Q: And the binding signal [5]?
A: 1.09 fold enrichment (6-mer frequency, TF over GST control)

Q: And the binding signal [12]?
A: 1.04 fold enrichment (6-mer frequency, TF over GST control)
